Compound activity as filed in PubChem.
Shown are actives, neighbours in structure and some others; about 13% of the full set was active somewhere.
HCV inhibitor: blocks hepatitis C virus; Huh7.5.1 HCVcc-Cre infection, luciferase reporter, 44 h; Potency, µM (top dose mostly 41.8 µM), for inactives: at the highest dose activity change, negative = inhibition, most hits filed as inhibitors; hit rate 3.4% among 340,000; AID 651820; active = well fitted inhibition curve with a large enough effect; inconclusive = small, poorly fitted or top-dose-only effect, or another doubt; inactive = no such curve, though single readings can be large or run the other way; also: potency is read from the fitted curve at half-maximal effect; % is scaled to controls: 0 for no effect and ±100 for the full control effect
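Cells seeded at 1,000/well and cultured 4 h, then compounds added followed by HCVcc-Cre virus (~0.5 moi). After 44 h further culture, luciferase substrate was added, plates held 15 min at room temperature, and luminescence read for 15 sec.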
FMDV inh: antivirals against foot and mouth disease virus; FMDV antiviral cell-based qHTS; Potency, µM (top dose mostly 57.9 µM), for inactives: at the highest dose activity change, negative = inhibition, usual class: inhibitors; hit rate 1.2% among 410,000; AID 1159524; calls by dose curve; tested in HEK293T cells; also: read-out not given here; potency is read from the fitted curve at half-maximal effect; % is scaled to controls: 0 for no effect and ±100 for the full control effect; nearly all actives have a fitted effect of over 45% in size
Lassa entry inh: Lassa virus entry inhibition; Lassa virus pseudotype entry inhibition, cell reporter; Potency, µM (highest dose often 37.9 µM), for inactives: at the highest dose activity change, negative = inhibition, usual class: inhibitors; hit rate 1.2% among 300,000; AID 540256; calls by dose curve; tested in HEK293 cells; also: potency is read from the fitted curve at half-maximal effect; % is scaled to controls: 0 for no effect and ±100 for the full control effect; nearly all actives have a fitted effect of over 50% in size
MARV entry inh: inhibitors of Marburg virus binding or cell entry; hit rate 1.8% among 300,000; Marburg virus pseudotyped entry inhibition, cell reporter; Potency, µM (doses to about 37.8 µM), inactives show at the top dose activity change, negative = inhibition, most hits filed as inhibitors; calls by dose curve; tested in HEK293 cells; also: potency is read from the fitted curve at half-maximal effect; % is scaled to controls: 0 for no effect and ±100 for the full control effect
Shiga inhibitor: inhibitors of Shiga toxin in Vero cells. Vero cells, Shiga toxin protein synthesis inhibition reporter. inhibition, % at 38.7 µM. hit rate 9.2% among 290,000. AID 2315; in the data active = inhibition mostly above about 28%, no sharp cut-off; inactive = mostly below about 43%; also: 0% is about no effect
Cycloheximide cs: counter-screen for Shiga toxin inhibitors: cycloheximide protein synthesis inhibition. cell reporter, cycloheximide protein synthesis inhibition counterscreen. max response, %. hit rate 12% among 300,000. AID 2314; in the data active = max response mostly above about 13%, no sharp cut-off; inactive = mostly below about 14%; also: read at 38.3 µM for the half of the compounds with a filed dose; 0% is about no effect
* marks the source's active call; other numbers are inactive results; ? = inconclusive; . = no result given; [ ] = another dose, or the depositor's remark.

SMILES	HCV inhibitor	FMDV inh	Lassa entry inh	MARV entry inh	Shiga inhibitor	Cycloheximide cs
CC(C)N(C(=O)CSc1nnc(NC(=O)c2cccs2)s1)C(C)C	6%	4%	-5%	?	-8	-3
COc1ccc(N2C(=O)C3C4c5ccccc5C(C=Nc5ccc(C)cc5C)(c5ccccc54)C3C2=O)cc1 (stereo not drawn)	?	-23%	?	-27%	.	.
COc1cccc(-n2c(-c3ccc(Cl)cc3)cc3c2CC(C)(C)CC3=O)c1	.	-7%	7%[46.1 µM]	-2%[46.1 µM]	.	.
OC1(c2ccc(OC(F)F)cc2)CSC(=Nc2cccnc2)N1Cc1ccco1 (stereo not drawn)	11µM*	8.9µM*	?	?	-4	6
N#C/C(=C\c1ccccc1)C(=O)Nc1cccnc1	12%	6%	.	.	-16	-1
O=C1NC(=O)N(c2ccccc2)C(=O)/C1=C/c1ccoc1	3%	?	9%[46.1 µM]	8%[46.1 µM]	15	-3
COc1ccc(C2C(C(=O)c3ccccc3)N3c4ccccc4C=CC3C2[N+](=O)[O-])cc1 (stereo not drawn)	-25%	7%	-10%	-29%[46.1 µM]	24	22*
CC(=O)[C@H]1[C@H](C#N)CC2C3CC=C4C[C@@H](O)CCC4(C)C3CCC21C (stereo partly drawn)	.	.	.	.	-4	-1
O=C(CCl)Nc1c[nH]c(=O)[nH]c1=O	?	?	?	?	-1	6
CCc1ccc(-n2nc3cc(C)c(NC(=O)c4ccccc4C)cc3n2)cc1	.	?	26%[46.1 µM]	?	.	.
CCN(CC(=O)NCc1ccc2c(c1)OCO2)S(=O)(=O)c1ccc(F)cc1	-6%	13%	-19%[46.1 µM]	-3%[46.1 µM]	-6	4
CN(C)S(=O)(=O)c1ccccc1N=C=S	17%	-5%	.	.	-2	0
CC(=O)N1CCN(c2ccc(NC(=O)c3ccc4ccccc4c3)cc2)CC1	?	30%	?	8%[46.1 µM]	7	26*
COC(=O)CC(NC(=O)c1ccco1)c1ccc(C(C)C)cc1 (stereo not drawn)	13%	0%	-5%	-1%[46.1 µM]	-15	-2
O=C1NC(N2CCOCC2)=N/C1=C/c1ccc2c(c1)OCO2	23%	9%	-10%	5%	16	17*
CSc1ccc(-c2ccco2)nn1	-13%	56%	-2%	23%	127*	25*
CCOC(=O)N1CCC(NC(=O)c2cc3c(-c4cccc(OC)c4)nn(C)c3s2)CC1	?	?	-27%	-17%[46.1 µM]	-8	-2
COc1cc(C(=O)NC2CCCc3c2cnn3-c2ccccc2F)cc(OC)c1OC (stereo not drawn)	8.9µM*	?	-12%[46.1 µM]	?	-4	-1
O=C(Nc1cccnc1)c1ccc(COCC(F)(F)F)cc1	-4%	39%	?	6%	38*	12*
CN(CC(=O)NC1CCCCC1)S(=O)(=O)c1cccc2nsnc12	9%	15%	-3%	29%	-15	-1
CCCCN1C(=O)C(=O)N(CC(=O)c2ccc3c(c2)OCO3)C1=O	15%	-1%	0%	4%	.	.
CCN1C(=O)c2c(C)nc3ccccc3c2C1=O	17%	-8%	10%	18%	-6	-3
O=C(COC(=O)C1CC2C=CC1C2)NCCc1ccccc1 (stereo not drawn)	6%	44%	12%	18%[46.1 µM]	25	20*
S=C(Nc1ccc2cn[nH]c2c1)Nc1ccccc1Cl	14%	51%	?	-9%	51*	73*
CC(=O)SC(C[N+](=O)[O-])c1cn(C(C)=O)c2ccccc12 (stereo not drawn)	11µM*	28µM*	-24%	-15%	26	18
SMILES	HCV inhibitor	FMDV inh	Lassa entry inh	MARV entry inh	Shiga inhibitor	Cycloheximide cs
Cc1cc(C(=O)Nc2nc(-c3ccccn3)cs2)ccc1[N+](=O)[O-]	11µM*	3%	?	?	72	28*
CCCN1C(=O)S/C(=C\c2ccc(N3CCOCC3)o2)C1=O	-20%	4%	4%	-27%[46.1 µM]	98*	41*
COc1ccc(/C=C2/CCCC(CN(C)C)C2=O)cc1 (stereo not drawn)	?	-13%	-13%	-16%	.	.
Cc1ccc(C(=O)CCC(=O)NCc2ccc(Cl)cc2)cc1	36%	-17%	12%	?	.	.
O=C(NC1CCSc2ccccc21)c1cc([N+](=O)[O-])ccc1N1CCOCC1 (stereo not drawn)	7%	19%	-5%[46.1 µM]	3%	.	.
Cc1cc(C)nc(Nc2ccc(F)cc2)n1	10%	15%	?	14%	64	10
Cc1cc2nc(-c3ccc4c(c3)CCC4)ccn2n1	-5%	20%	0%[46.1 µM]	?	46*	20*
O=c1cc(CSc2ccccn2)[nH]c(=O)[nH]1	6%	-2%	7%	-12%	-6	13
CS(=O)(=O)Nc1ccc(C(=O)NCCc2ccccc2)cc1	0%	73%	7%	29%	69*	31*
COc1cccc(NC(=O)Nc2ccc3c(c2)CCC3)c1	?	32%	.	.	75*	39*
S=C(c1ccc(N2CCCC2)cc1)N1CCCCC1	4%	45%	?	-3%	112*	52*
CCC(CC)NC(=O)c1cccc(Br)c1	4%	-5%	3%[46.1 µM]	7%[46.1 µM]	0	-2
Clc1ccc(NCc2nc3ccccc3n2CCOc2ccccc2)cc1	.	9%	?	25%[46.1 µM]	.	.
CCOc1ccc2nc(N3CCCC(C(=O)NC4CCCC4)C3)sc2c1 (stereo not drawn)	?	-16%	.	.	20*	33*
O=C(Nc1cccc(-c2ccc(N3CCCCC3)nn2)c1)C(F)(F)F	-13%	-62%	.	.	-16	-14
COc1cc(CNC(C)(C)CO)cc(Br)c1OCc1ccc(Cl)cc1Cl	10µM*	?	?	13µM*	-3	-5
Cc1ccc(CCNc2ccccc2)c[n+]1[O-]	6%	29%	5%	18%	11	15*
O=C(Cn1nnc(-c2ccc(F)cc2)n1)N1CCCCC1	10%	7%	11%[46.1 µM]	-1%[46.1 µM]	29	11
C/C(=N\Nc1nc2ccccc2s1)c1cccs1	-26%	-45%	6.5µM*	?	73*	89*
Cc1csc(NC(=O)CCN2C(=O)c3ccccc3S2(=O)=O)n1	-2%	.	7%	-1%	55*	16
NC(=O)Nc1sc(-c2ccc(F)cc2)cc1C(N)=O	.	22%	.	.	4	17*
CC1=C(C#N)C(Nc2cc(C)ccn2)(C(F)(F)F)C(=O)N1 (stereo not drawn)	12%	-13%	-14%	-10%	10	1
CCc1ccc(OCC(=O)NC(C)C)cc1	5%	11%	6%[46.1 µM]	28%[46.1 µM]	111*	27*
Cc1nc2cc(-c3sccc3-n3cccc3)nn2c(C)c1C	-6%	-13%	-2%	?	60*	34*
